Sampled rows, rich in hits. Any-hit rate of the full collection: about 2.2%.
TDP43 rescue = qHTS of TDP-43 Inhibitors | AID 652104, 2013 | Potency, µM (top dose mostly 46.1 µM), usual class: activators | hit rate 1.8% among 410,000 | TDP-43 expressing yeast growth rescue, BacTiter-Glo, 24 h; further: nearly all actives have a fitted effect of over 50% in size
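Yeast expressing TDP-43 (pregrown in raffinose, seeded at OD600=0.02 in galactose medium) exposed to compounds 24 hr at 30 deg C. Growth read by BacTiter-Glo luminescence; rescue of toxicity appears as increased signal.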
Mito fusion yeast = qHTS Assay for Small Molecule Inhibitors of Mitochondrial Division or Activators of Mitochondrial Fusion; S. cerevisiae fusion-defective mutant growth rescue, CellTiterGlo 48 h; Potency, µM (doses to about 46.1 µM), hits mostly activators; hit rate 0.23% among 320,000; AID 485298, 2010; further: nearly all actives have a fitted effect of over 45% in size
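Compounds are tested for their ability to restore growth of mitochondrial fusion-defective yeast strains at non-permissive 37C in YPEG medium over 48 hours. Viability is quantified by luciferase luminescence.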
FUS yeast rescue = qHTS for Suppressors of FUS Proteinopathy: Primary screen using FUS-linked yeast assay | AID 1347120, 2019 | Potency, µM (titrated, usually from 76.6 µM), actives largely listed as activators | S. cerevisiae FUS-expressing, growth rescue, OD600, 24 h | hit rate 0.24% among 390,000; further: nearly all actives have a fitted effect of over 55% in size
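Galactose (2%) drives FUS expression in yeast precultured in raffinose; seeding density OD 0.005. Test compounds incubated 24hr at 30C and 99% humidity before absorbance at 600 nm was measured.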
Abeta yeast res = qHTS for compounds that reverse cellular toxicity of Amyloid beta (A-beta) peptide in yeast: Primary Screen; yeast expressing A-beta42, growth rescue, OD600, 48 h; response scale: 0% DMSO, 100% iron-clioquinol control; Potency, µM (highest dose often 46.1 µM), hits mostly activators; hit rate 0.063% among 410,000; further: nearly all actives have a fitted effect of over 55% in size
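Yeast A-beta toxicity model in growth medium with pinned compounds, 48 h at 30 C; growth read as absorbance at 600 nm. Normalized to FeCl3/clioquinol equimolar mix (positive) and DMSO (negative).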
aSyn rescue = qHTS of alpha-syn Inhibitors. hit rate 0.14% among 370,000. Yeast expressing alpha-synuclein, growth rescue, BacTiter-Glo, 24 h. Potency, µM (series often up to 46.1 µM), most hits filed as activators. AID 652106, 2013; further: nearly all actives have a fitted effect of over 65% in size
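Rescue of yeast growth: cells expressing toxic alpha-synuclein, induced in galactose at OD600 0.02, incubated with compound 24 h at 30 C. ATP luminescence quantified growth; inhibitors of toxicity appear as activators.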
Hits are given with their value; [ ] = another dose, or the depositor's remark. The call rests on the fitted dose curve; in most records, active means well fitted curve in the direction sought with a large enough effect; inconclusive means small, poorly fitted or top-dose-only effect, or another doubt; inactive means no such curve, though single readings can be large; an effect the other way counts as inactive or inconclusive.

COc1ccc2oc(C)c(C(N)=O)c2c1 was read as TDP43 rescue inactive, Mito fusion yeast inactive, FUS yeast rescue inactive, Abeta yeast res inactive and aSyn rescue inactive.
`O=C(Nc1nnc(-c2ccc(Cl)cc2)o1)c1nc2ccccc2s1` gave TDP43 rescue inconclusive, Mito fusion yeast inactive, FUS yeast rescue inactive, Abeta yeast res inactive and aSyn rescue 17.8µM.
For CCC(=O)N1CCc2cc(S(=O)(=O)CCC(=O)N3CCN(c4ccccc4Cl)CC3)ccc21 the results were TDP43 rescue inactive, FUS yeast rescue inactive and Abeta yeast res inactive.
For O=C(CN1C(=O)NC2(CCCC2)C1=O)OCc1ccc(Cl)c(Cl)c1 the results were TDP43 rescue inactive, Mito fusion yeast inactive, FUS yeast rescue inactive, Abeta yeast res inactive and aSyn rescue inactive.
Screening O=c1c(Cl)c(Cl)cnn1Cc1ccccc1Cl returned TDP43 rescue 35.5µM, Mito fusion yeast inactive, Abeta yeast res inactive and aSyn rescue inactive.
`Cc1ccc(N2CC(C(=O)OCC(=O)c3ccc[nH]3)CC2=O)cc1` (stereo not drawn) gave TDP43 rescue inactive, Mito fusion yeast inactive, FUS yeast rescue inactive, Abeta yeast res inactive and aSyn rescue inactive.
For O=C(Cc1ccccc1)Nc1nccs1 the results were TDP43 rescue inactive, Mito fusion yeast inactive, FUS yeast rescue inactive, Abeta yeast res inactive and aSyn rescue inactive.
Screening CSc1ccc(C2=CC(=O)C[C@H](c3ccc(F)cc3)C2)cc1 returned TDP43 rescue 22.4µM, Mito fusion yeast inconclusive, FUS yeast rescue inactive, Abeta yeast res inactive and aSyn rescue inactive.
`S=C(NCCCc1cnc[nH]1)NCCCN(Cc1ccc(Cl)cc1)c1ccc(Br)cn1` gave FUS yeast rescue inactive and Abeta yeast res inactive.
For CN(CC(=O)Nc1cccc(Cl)c1)S(=O)(=O)/C=C/c1ccccc1 the results were TDP43 rescue 18µM, FUS yeast rescue inactive, Abeta yeast res inactive and aSyn rescue inconclusive.
COc1cccc(-c2sc3ccc(OC)cc3c2C#CC(C)(C)O)c1 was read as TDP43 rescue 18µM, Mito fusion yeast inconclusive, FUS yeast rescue inconclusive, Abeta yeast res inactive and aSyn rescue inactive.
Screening O=C1Nc2ccccc2C12Nc1ccccc1-c1nc3ccccc3n12 (stereo not drawn) returned TDP43 rescue inactive, Mito fusion yeast inactive, FUS yeast rescue inactive, Abeta yeast res inactive[9.22 µM] and aSyn rescue inactive.
`COc1cc(C(=O)Nc2nc(-c3cccs3)cs2)cc(OC)c1OC` gave TDP43 rescue inactive, Mito fusion yeast 14µM, FUS yeast rescue inactive, Abeta yeast res inactive and aSyn rescue inactive.
For c1ccc(-c2cc(-c3nc4ccccc4[nH]3)c3ccccc3n2)cc1 the results were TDP43 rescue 16µM, Mito fusion yeast inconclusive, FUS yeast rescue inactive, Abeta yeast res inactive and aSyn rescue inactive.
For CN1CCN(C(CNC(=O)C(=O)Nc2ccccc2)c2ccc3c(c2)OCO3)CC1 (stereo not drawn) the results were TDP43 rescue inactive, FUS yeast rescue inactive and Abeta yeast res inactive.
For c1ccc2oc(-c3csc(NCC4CCCO4)n3)cc2c1 (stereo not drawn) the results were TDP43 rescue 11.2µM, Mito fusion yeast inactive, FUS yeast rescue inactive, Abeta yeast res inactive and aSyn rescue inactive.
For CCN(Cc1cccc(S(=O)(=O)O)c1)c1ccc(C(=C2C=CC(=[N+](CC)Cc3cccc(S(=O)(=O)O)c3)C=C2)c2ccc(O)cc2S(=O)(=O)O)cc1 the results were aSyn rescue inactive.
`O=C(CCN1C(=O)c2ccccc2Sc2ncccc21)Nc1ccc(F)cc1F` gave TDP43 rescue inactive, FUS yeast rescue inactive and Abeta yeast res inactive.
`CC1(C(=O)Nc2cccc3ncccc23)CCN1C(=O)Cc1ccc(-c2ccccc2)cc1` (stereo not drawn) gave TDP43 rescue 25µM, FUS yeast rescue inconclusive, Abeta yeast res inactive and aSyn rescue inactive.
For CC1CCN(C(=O)COC(=O)c2ccc3c(c2)C(=O)N(Cc2ccco2)C3=O)CC1 the results were TDP43 rescue inactive, Mito fusion yeast inactive, FUS yeast rescue inactive, Abeta yeast res inactive and aSyn rescue inactive.
Screening CCCCCCCCCC[n+]1cccc2cc(Cl)ccc21 returned aSyn rescue inactive.
For CC(C)(C)C1CCc2onc(C(=O)Nc3sc4c(c3C(N)=O)CCCC4)c2C1 (stereo not drawn) the results were TDP43 rescue inactive, FUS yeast rescue inactive and Abeta yeast res inactive.
Screening COc1cccc(OCC(=O)O/N=C(\N)c2ccc(OC)c(OC)c2)c1 returned TDP43 rescue 11.2µM, Mito fusion yeast inactive, Abeta yeast res inactive and aSyn rescue inactive.
O=C(COc1ccc(Br)cc1)N1CCN(c2ccc([N+](=O)[O-])c(N3CCCCC3)c2)CC1 was read as TDP43 rescue 8.9µM, Mito fusion yeast inactive, FUS yeast rescue inactive, Abeta yeast res inactive and aSyn rescue inactive.
`O=C(NCCCCCCNC(=O)c1cncc(O)c1)c1cncc(O)c1` gave TDP43 rescue inactive, Mito fusion yeast 7.9µM, FUS yeast rescue inactive, Abeta yeast res inactive and aSyn rescue inactive.
`c1ccc(CCCc2nc(-c3cccnc3)no2)cc1` gave TDP43 rescue 8.9µM, Mito fusion yeast inactive, FUS yeast rescue inactive, Abeta yeast res inactive and aSyn rescue inactive.
`CCCCOC(=O)c1ccc(NC(=O)CSc2nc3c(c(=O)[nH]2)CCCC3)cc1` gave TDP43 rescue inactive, FUS yeast rescue inactive and Abeta yeast res inactive.
CCOC(=O)NC(=O)CSc1nc(-c2ccc(C)c(C)c2)cn1-c1ccccc1 was read as TDP43 rescue 35.5µM, Mito fusion yeast inconclusive, FUS yeast rescue inactive, Abeta yeast res inactive and aSyn rescue inactive.
Screening Cc1ccc(-c2noc(CSc3nnc(C)n3-c3ccc(C)cc3)n2)cc1 returned TDP43 rescue inactive, FUS yeast rescue inconclusive and Abeta yeast res inactive.
`C[C@@H]1CC=C[C@@H]2[C@H]1C(=O)N(Cc1ccccc1)[C@H]2c1ccccc1Br` gave TDP43 rescue 11µM, FUS yeast rescue inactive, Abeta yeast res inactive and aSyn rescue inactive.
Screening Cc1ccc2ccc3c(c2n1)NS(=O)(=O)c1ccc(C(F)(F)F)cc1-3 returned aSyn rescue 10µM.
CCOC(=O)Cc1csc(NC(=O)c2cccc(Cl)c2)n1 was read as TDP43 rescue inconclusive, FUS yeast rescue inactive, Abeta yeast res inactive and aSyn rescue inactive.
For COc1cccc(CNC(=O)CCCn2c(=O)c3cccn3c3ccc(F)cc32)c1OC the results were TDP43 rescue inactive, FUS yeast rescue inactive and Abeta yeast res inactive.
`Cc1ccccc1C(=O)N(Cc1sccc1C)C1CCS(=O)(=O)C1` (stereo not drawn) gave TDP43 rescue inconclusive, FUS yeast rescue inactive and Abeta yeast res inactive.

Assay outcomes (PubChem BioAssay)
